Data taken from PubChem BioAssay (Tox21).
Records with an inconclusive call do not appear. Unmarked numbers belong to inactive results. Activity calls are given as the source filed them. The call rests on the fitted dose curve; in most records, active means well fitted cell-killing curve with a large enough effect in the repeat runs; inconclusive means weak or mixed curves, or effect the other way; inactive means no such curve, though single readings can be large or run the other way.

assay: Caspase-3/7 induction in CHO-K1 cells by small molecules, qHTS cell viability counter screen (AID 1346979); details: CellTiter-Fluor fluorescence, 17 h; series mostly up to 92.4 µM; activity change, negative = cytotoxicity: at the top concentration; further: nearly all actives have a fitted effect of over 35% in size
Text: National Center for Advancing Translational Sciences [NCATS]
NIH Chemical Genomics Center [NCGC]
U.S. Environmental Protection Agency [EPA]
National Institutes of Environmental Health Sciences [NIEHS]
National Toxicology Program [NTP]
U.S. Food and Drug Administration [FDA]
Apoptosis is a process of programmed cell death and plays a central role in the development of multicellular organisms. It is a highly regulated process and induces cell death by activating caspases, which are the members of cysteine aspartic acid-specific protease (caspase) family. Caspases involved in apoptosis are classified by their mechanism of action as initiator caspases (caspase-2, -8, -9 and -10) and executioner caspases (caspase-3, -6, and -7). Inhibition of apoptosis results in number of cancers, autoimmune diseases, inflammatory diseases and viral infection. To identify small molecule compounds that induce apoptosis, a homogeneous, luminescent Caspase-Glo 3/7 assay was used. Wild type CHO-K1 cells were used to screen Tox21 libraries for identifying caspase-3/7 activity inducers. Also cytotoxicity of the compounds was tested in parallel by measuring the cell viability using CellTiter-Fluor assay system in the same wells.
Tox21 Assay Protocol Summary:
CHO-K1 cells were dispensed at 1,500 per well in 5uL of culture medium into white solid bottom 1536-well plates (Corning Life Sciences, Corning, NY) using a Multidrop Combi (Thermo Scientific, Waltham, MA) dispenser. The assay plates were incubated at 37 C and 5% CO2 for 5hr, and then 23nL of compounds dissolved in DMSO and positive control were transferred using a Pintool station (Wako, San Diego, CA). The assay plates were incubated at 37C and 5% CO2 for 17hr. For cytotoxicity read, after 16hr incubation at 37C, 1uL CellTiter-Fluor reagent (Promega Corporation, Madison, WI) was added to each well of the assay plates using Flying Reagent Dispenser (FRD, Aurora Discovery, San Diego, CA). After 1hr incubation at 37C and 5% CO2, the fluorescence signal was quantified using a ViewLux plate reader (PerkinElmer, Shelton, CT).
On the % scale 0 is the no-effect control and ±100 the full control effect; potency means the concentration at half of the fitted maximal effect.

Row | SMILES | activity change, negative = cytotoxicity | Potency
1 | CCC(O)CO (stereo not given) | 7.9% | 
2 | CC(C)C(=O)C(C)C | 9.04% | 
3 | CCOc1nc(F)cc2nc(S(=O)(=O)Nc3c(Cl)cccc3C(=O)OC)nn12 | -0.525% | 
4 | ClC(c1ccccc1)(c1ccccc1)c1ccccc1 | -3.76% | 
5 | CC1(C)[C@H]2CC[C@]1(C)C(=O)C2 |  | 61.1 µM (active)
6 | O=C1OC(O)C(C(Cl)Cl)=C1Cl (stereo not given) |  | 17.8 µM (active)
7 | Brc1cc(Br)cc(Br)c1 | -2.58% | 
8 | O=C1CCCCCCCCCCCCCC1 | 4.3% | 
9 | CCCCCCCCc1ccc(Nc2ccc(CCCCCCCC)cc2)cc1 | -0.935% [at 42.5 µM] | 
10 | O=C1OCc2ccccc21 | -0.609% | 
11 | CC(C)=CCC[C@H](C)CC=O | 2.58% | 
12 | CCc1c(C)cc(N)c(CC)c1N | -4.49% | 
13 | O=C(N[C@H](CO)[C@H](O)c1ccc([N+](=O)[O-])cc1)C(Cl)Cl | 3.61% | 
14 | COc1cc2ncnc(Nc3cccc(Cl)c3)c2cc1OC | -12.4% [at 19 µM] | 
15 | CN1CCN(c2ccccc2/C=C2\SCCN(c3ccc(Cl)c(Cl)c3)C2=O)CC1 |  | 61.1 µM (active)
16 | Cc1ccc2sc3cccc(C)c3c2c1 | -1.37% | 
17 | CC/C=C(\C)C=O | 4.59% | 
18 | Cc1ccc(C=O)cc1 | -4.72% [at 42.5 µM] | 
19 | C1=CCCC1 | 3.45% | 
20 | SC1CCCCC1 | 8.98% | 

Row | SMILES | activity change, negative = cytotoxicity | Potency
21 | CC1=CC[C@@H](C(C)(C)O)CC1 | 3.49% | 
22 | c1ccc(-c2ccc(C(c3ccccc3)n3ccnc3)cc2)cc1 (stereo not given) |  | 18.8 µM (active)
23 | O=[N+]([O-])c1ccc(CO)cc1 | -1.39% | 
24 | CCN(CC)c1ccc(C=O)cc1 | 3.3% | 
25 | Oc1ccc2c(c1)CCC2 | -1.08% | 
26 | CCOC(=O)OC(=O)OCC | 1.91% | 
27 | CN1CC[C@H](c2c(O)cc(O)c3c(=O)cc(-c4ccccc4Cl)oc23)[C@H](O)C1 |  | 0.0944 µM (active)
28 | CCNc1nc(NC(C)(C)C)nc(OC)n1 | -1.76% | 
29 | CCc1cccc(C)c1N(C(=O)CS(=O)(=O)O)C(C)COC (stereo not given) | 4.55% | 
30 | C=Cc1ccncc1 | 8.77% | 
31 | CC(=O)[C@]1(O)Cc2c(O)c3c(c(O)c2[C@@H](O[C@H]2C[C@H](N)[C@H](O)[C@H](C)O2)C1)C(=O)c1ccccc1C3=O |  | 11.9 µM (active)
32 | CN(C/C=C/c1ccccc1)Cc1cccc2ccccc12 | -0.795% [at 42.5 µM] | 
33 | COCCC(=O)OC | 0.859% | 
34 | Cc1cc(F)ccc1-c1cc(N2CC[C@@H](O)[C@H]2CO)ncc1N(C)C(=O)C(C)(C)c1cc(C(F)(F)F)cc(C(F)(F)F)c1 |  | 24 µM (active)
35 | O=S(=O)(c1ccc(OCc2ccccc2)cc1)c1ccccc1O |  | 43.3 µM (active)
36 | c1ccc2occc2c1 | 8.95% | 
37 | CCN(CC)c1ccc2c(c1)Oc1cc(N(CC)CC)ccc1C21OC(=O)c2ccccc21 |  | 2.37 µM (active)
38 | CCCCCCCCCCCCCCCCCCNC(=O)OC1CCN(C(=O)OC[C@H](COC(=O)N(Cc2cccc[n+]2CC)C(=O)c2ccccc2OC)OC)CC1 |  | 29.8 µM (active)
39 | CC(C)(c1ccc(Oc2ccc(N)cc2)cc1)c1ccc(Oc2ccc(N)cc2)cc1 |  | 48.6 µM (active)
40 | CN[C@H]1CC[C@@H](c2ccc(Cl)c(Cl)c2)c2ccc(S(N)(=O)=O)cc21 |  | 61.1 µM (active)
